# Screening data from PubChem.
# ELG1 genotox: induces genotoxicity in HEK293T cells with luciferase-tagged ELG1. HEK293T ELG1-luciferase reporter, luminescence, 16 h. actives 1.3% (n = 330,000). Potency, µM (highest dose often 46 µM), actives largely listed as activators. AID 504466; note: nearly all actives have a fitted effect of over 60% in size
#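 16 hr compound incubation (37 °C, 5% CO2) of HEK293T cells carrying luciferase-tagged ELG1; luciferase then measured by ONE-Glo luminescence after 30 min at RT.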
# NPC1 promoter act: NPC1 promoter activation; Huh7 NPC1 promoter luciferase reporter, 24 h; Potency, µM (series often up to 9.22 µM), hits mostly activators; AID 485313; actives 2.4% (n = 320,000); note: nearly all actives have a fitted effect of over 60% in size
#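 Quantitative HTS used a cell-based reporter: Huh7 cells stably bearing the NPC1 promoter upstream of luciferase were treated with compounds for 24 h, and promoter activation was read as luminescence.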
# FLuc modulator: inhibits or activates purified firefly luciferase, miR-21 counter-screen; AID 588342; Potency, µM (series often up to 57.5 µM), usual class: inhibitors; P08659; purified FLuc, Km substrates, luminescence inhibition; actives 6.9% (n = 360,000); note: nearly all actives have a fitted effect of over 55% in size
# Target sequence (P08659 whole entry, looked up): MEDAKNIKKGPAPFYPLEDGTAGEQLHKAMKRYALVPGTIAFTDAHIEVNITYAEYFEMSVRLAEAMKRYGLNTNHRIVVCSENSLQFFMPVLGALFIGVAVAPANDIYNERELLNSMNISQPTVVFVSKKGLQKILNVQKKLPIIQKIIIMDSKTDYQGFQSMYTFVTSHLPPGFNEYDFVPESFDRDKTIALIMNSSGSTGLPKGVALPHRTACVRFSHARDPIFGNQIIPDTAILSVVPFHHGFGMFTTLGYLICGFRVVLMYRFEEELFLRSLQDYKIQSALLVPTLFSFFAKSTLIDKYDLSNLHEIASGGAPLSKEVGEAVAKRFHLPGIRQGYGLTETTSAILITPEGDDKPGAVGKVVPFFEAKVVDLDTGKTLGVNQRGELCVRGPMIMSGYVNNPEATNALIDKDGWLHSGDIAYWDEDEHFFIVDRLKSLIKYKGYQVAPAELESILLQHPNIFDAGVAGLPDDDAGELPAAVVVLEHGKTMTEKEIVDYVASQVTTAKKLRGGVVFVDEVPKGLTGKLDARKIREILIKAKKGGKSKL
#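 Purified P. pyralis luciferase (10nM final) with 10uM D-luciferin and 10uM ATP (Km levels) in 50mM Tris acetate pH 7.5, 10mM Mg acetate, 0.01% Tween-20, 0.05% BSA; qHTS 6-point titration, ~60 µM downward; luminescence read.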
# SMN2 splice up: SMN2 splice variant enhancement. Potency, µM (highest dose often 46.1 µM), actives largely listed as activators. AID 1458. HEK293 SMN2-luciferase splicing reporter, luminescence, 30-36 h. actives 2.8% (n = 210,000); note: nearly all actives have a fitted effect of over 55% in size
#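 qHTS luciferase splicing reporter: luminescence rises when SMN2 exon 7 is included in transfected HEK293 cells. Compound exposure lasted 30-36 h at 37C, with 4.5 mM final sodium butyrate as control, followed by a ONE-Glo read.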
# ELG1 repair inh: inhibitors of ELG1-dependent DNA repair in HEK293T cells. HEK293T ELG1-luciferase reporter, luminescence, 16 h; DNA damage induced by 5-fluorouridine. Potency, µM (titrated, usually from 46.1 µM), most hits filed as inhibitors. actives 2.3% (n = 330,000). AID 504467; note: nearly all actives have a fitted effect of over 55% in size
#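 Quantitative HTS, concentration-response format. 2,000 cells/well co-treated with 5-fluorouridine and compound, 16 hr in 5% CO2 at 37 °C; ONE-Glo luminescence read after 30 min.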
# Rab9 promoter act: activators of Rab9 promoter. Potency, µM (doses to about 9.22 µM), actives largely listed as activators. Huh7 Rab9 promoter-luciferase reporter, luminescence, 24 h. AID 485297. actives 2.8% (n = 320,000); note: nearly all actives have a fitted effect of over 60% in size
#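 Luciferase signal after 10 min detection reagent at ambient indicates Rab9 promoter upregulation; stably transfected Huh7 cells were treated 24 h with compound in DMSO at 37 °C, 5% CO2.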
# A number is an active result; i = inactive; ? = inconclusive; nt = not tested or not shown. An excerpt weighted towards active compounds, which were near 9.2% of everything screened. Calls come from the whole dose curve; as a rule, active = well fitted curve in the direction sought with a large enough effect; inconclusive = small, poorly fitted or top-dose-only effect, or another doubt; inactive = no such curve, though single readings can be large; an effect the other way counts as inactive or inconclusive.
SMILES,ELG1 genotox,NPC1 promoter act,FLuc modulator,SMN2 splice up,ELG1 repair inh,Rab9 promoter act
COc1ccccc1N(CC(=O)Nc1ccc(Br)cc1F)S(=O)(=O)c1cccs1,i,i,i,nt,i,i
COc1ccccc1NC(=O)CSc1oc(-c2ccco2)nc1S(=O)(=O)c1ccc(C)cc1,nt,nt,i,i,nt,nt
O=C(N/N=C1\CCc2ccccc21)c1ccncc1,?,?,21µM,20µM,?,?
Cc1nn2cc(-c3ccc(Cl)cc3)nc2s1,0.52µM,0.32µM,1.2µM,3.5µM,?,0.32µM
Cc1cccc(-n2c(CNC(=O)c3ccc(S(=O)(=O)N4CCCCC4)cc3)n[nH]c2=S)c1,i,i,i,nt,i,i
O=S(=O)(N/N=C/c1ccccc1OCc1ccc(Cl)cc1)c1ccccc1,i,i,?,i,?,i
CCCCn1c(C2CC(=O)N(c3ccc(OCC)cc3)C2)nc2ccccc21 (stereo not drawn),nt,nt,i,i,nt,nt
Cc1ccc2nc(-c3ccc(NC(=O)C(F)(F)F)cc3)sc2c1,nt,nt,0.48µM,i,nt,nt
O=C(c1cc(-c2ccc(Cl)cc2)on1)N1CCCC1,2.91µM,0.562µM,2.13µM,nt,?,0.447µM
CCn1c(=S)[nH]c2sc3c(c2c1=O)CCCC3,i,i,?,nt,i,i
CCCC(=O)Nc1cc(-c2nc3ncccc3o2)ccc1Cl,i,i,i,nt,i,i
COc1ccc(Nc2c(-c3ccc(C)o3)nc3ccc(Cl)cn23)cc1,nt,nt,i,i,nt,nt
CC(C)(C)OC(=O)NCCCC[C@H](NC(=O)c1nc[nH]c1C(=O)N[C@@H](CCCCNC(=O)OC(C)(C)C)C(=O)OC(C)(C)C)C(=O)OC(C)(C)C,i,i,i,nt,9.2µM,i
Cc1nonc1C(=O)N/N=C/c1cccc(O)c1,i,i,12µM,i,i,i
COc1ccc(-c2cc(-c3ccccc3)c(C#N)c(S(C)(=O)=O)n2)cc1,?,i,i,i,?,i
COc1cc(/C=C/C(=O)OCC(=O)Nc2ccc3c(c2)OCCO3)ccc1O,i,i,?,i,?,i
CCOCC(=O)Nc1nc2ccccc2s1,?,3.2µM,24µM,14µM,?,?
COC(=O)COc1ccc(Oc2nc(NC(C)(C)C)nc(N(C)C)n2)nn1,nt,nt,i,i,nt,nt
COc1cccc(NC(=O)Nc2cc(-c3cn4cccnc4n3)ccc2C)c1,nt,nt,i,i,nt,nt
O=c1[nH]c2cc3c(cc2cc1CN(Cc1nnnn1C1CCCC1)C1CCCC1)OCCO3,i,i,i,i,13µM,i
CCOc1cccc(/C=N/NC(=O)c2ccc3c(c2)OCCO3)c1O,?,i,2.39µM,nt,?,i
CCOC(=O)c1ccc2[nH]c3c(c2c1)CCCC3,23µM,2.8µM,11µM,nt,?,?
Cc1ccc(-c2cc(C(=O)OCC(=O)N(C)C3CCS(=O)(=O)C3)c3ccccc3n2)o1 (stereo not drawn),i,i,?,i,?,i
O=C(N/N=C/c1c(Cl)cccc1Cl)c1ccccc1F,i,i,i,i,?,i
CC(=O)c1c(C)[nH]c(C(=O)Nc2cccc(S(=O)(=O)N(C)c3ccccc3)c2)c1C,i,i,i,nt,?,i
SMILES,ELG1 genotox,NPC1 promoter act,FLuc modulator,SMN2 splice up,ELG1 repair inh,Rab9 promoter act
COc1ccc2c(c1)c(=O)cc(-c1ccccc1)n2C,?,i,24µM,?,?,i
O=C(NNC1=NCCCCC1)Nc1cccc(Cl)c1,i,?,16.9µM,22.4µM,?,1.12µM
Fc1ccc(-n2nnc(-c3cccnc3Cl)n2)cc1,5.8µM,1.6µM,2.4µM,nt,?,0.35µM
Cc1cc2n(n1)C(c1ccc(N(C)C)cc1)Nc1ccccc1-2 (stereo not drawn),i,i,30.1µM,i,?,i
O=C(c1cc(=O)[nH]c2ccccc12)N1CCN(S(=O)(=O)c2ccc3ccccc3c2)CC1,i,i,i,i,?,i
COCc1cc(C)nc2sc(C(=O)Nc3ccc(OC)cc3)c(N)c12,?,i,?,nt,?,?
Nc1c(-c2ccccc2)cnc2c(-c3ccccc3)cnn12,0.73µM,0.32µM,0.24µM,nt,?,0.11µM
